Compounds with a hit are over-represented: about 3.8% of the library has one in this group of screens.
Gli-Sufu block – blocks Gli-Sufu signaling in a luciferase reporter; inhibition, % at 5 µM; AID 588413; Sufu-KO-LIGHT fibroblasts, Gli luciferase reporter luminescence; hit rate 0.74% among 340,000;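 active means inhibition above about 55%, limit read from the data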
Shn3 inh set2 – Schnurri-3 reporter inhibition in Clone20 osteoblasts. AID 588674. Clone20 osteoblast Shn3 3'UTR firefly luciferase, 24 h. hit rate 0.52% among 360,000. inhibition, % at 12.5 µM;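 active means mean inhibition of at least 75% with every replicate also reaching 75%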
697 NFkB inh – inhibitors of the PMA/ionomycin-induced NF-kB reporter in 697 B cells; 697 B-cell NF-kB luciferase reporter, 16 h; inhibition, % at 4 µM; hit rate 0.33% among 330,000; AID 435022; in the data active means inhibition above about 35%
Mdm2-MdmX inh – disrupts the human Mdm2-MdmX interaction | AID 485346 | hit rate 3% among 330,000 | inhibition, % at 8 µM | SaOS-2 split-luciferase Mdm2/MdmX complementation, luminescence;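 active means inhibition of at least 50% at 8 µM in the primary screen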
Target sequence (O15151 whole entry, looked up): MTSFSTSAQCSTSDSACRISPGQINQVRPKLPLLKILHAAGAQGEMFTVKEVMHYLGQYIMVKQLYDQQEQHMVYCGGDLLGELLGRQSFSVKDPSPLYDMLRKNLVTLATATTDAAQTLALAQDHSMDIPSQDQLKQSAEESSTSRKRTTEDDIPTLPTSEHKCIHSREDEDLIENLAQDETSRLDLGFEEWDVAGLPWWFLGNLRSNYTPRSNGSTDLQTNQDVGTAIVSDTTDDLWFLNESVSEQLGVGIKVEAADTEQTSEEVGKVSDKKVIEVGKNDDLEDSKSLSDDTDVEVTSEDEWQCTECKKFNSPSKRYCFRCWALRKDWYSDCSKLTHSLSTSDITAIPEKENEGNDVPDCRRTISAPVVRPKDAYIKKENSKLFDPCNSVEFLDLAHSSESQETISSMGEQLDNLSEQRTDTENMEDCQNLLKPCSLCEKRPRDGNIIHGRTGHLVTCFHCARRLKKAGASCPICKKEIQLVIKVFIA
Target sequence (Q00987 whole entry, looked up): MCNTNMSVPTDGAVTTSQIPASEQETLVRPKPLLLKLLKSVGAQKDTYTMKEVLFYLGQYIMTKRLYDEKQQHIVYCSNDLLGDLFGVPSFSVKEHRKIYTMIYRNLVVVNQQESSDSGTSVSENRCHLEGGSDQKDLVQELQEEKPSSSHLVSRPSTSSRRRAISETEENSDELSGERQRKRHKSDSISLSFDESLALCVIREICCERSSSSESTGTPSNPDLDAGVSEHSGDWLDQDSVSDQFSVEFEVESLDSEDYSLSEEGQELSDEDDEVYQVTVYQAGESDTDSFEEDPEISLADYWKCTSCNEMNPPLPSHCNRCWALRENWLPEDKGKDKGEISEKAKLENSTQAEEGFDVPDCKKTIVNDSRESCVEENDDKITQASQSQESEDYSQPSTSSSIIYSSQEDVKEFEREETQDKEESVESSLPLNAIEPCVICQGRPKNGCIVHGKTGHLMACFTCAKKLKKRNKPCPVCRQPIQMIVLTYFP
Jurkat NFkB inh – inhibitors of the PMA/ionomycin-induced NF-kB reporter in Jurkat cells. PMA/ionomycin-induced NF-kB luciferase reporter, luminescence. inhibition, % at 4 µM. hit rate 0.53% among 330,000. AID 435003; in the data active means inhibition above about 50%
Mdm2-MdmX conf – confirmation of human Mdm2/MdmX interaction inhibitors; AID 489028; Mdm2-MdmX binding, luminescent assay; shares compounds with Mdm2-MdmX inh; hit rate 55% among 10,000; inhibition, % at 8 µM; in the data active means inhibition above about 40%
FLuc counter – full-length luciferase inhibition in Mdm2/MdmX counter-screen; shares compounds with Mdm2-MdmX inh; SaOS-2 full-length luciferase counterscreen, luminescence; inhibition, % at 8 µM; hit rate 77% among 6,200; AID 504607;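 active means mean inhibition at 8 µM reaching about 37%, which flags the compound as non-specific, limit read from the data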;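 further: p53-null SaOS-2 cells with luciferase driven by a doxycycline-inducible promoter; compound on cells about two nights before reading with doxycycline added after day one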
A number is an active result; – = inactive; · = no result given.

SMILES | Gli-Sufu block | Shn3 inh set2 | 697 NFkB inh | Mdm2-MdmX inh | Jurkat NFkB inh | Mdm2-MdmX conf | FLuc counter
Cn1cccc1C(=O)NC(=O)COC(=O)c1ccc(S(C)(=O)=O)c([N+](=O)[O-])c1 | – | 98.2 | – | 64.2 | – | – | 40.0
COc1cc(-c2noc(C)c2C#Cc2ccc(N)cc2)cc(OC)c1OC | – | – | – | 89 | – | 70 | 89
Nc1c(-c2ccccc2)c(CSc2nc3ccccc3[nH]2)nn1-c1cccc(Cl)c1 | – | – | – | 61.3 | – | – | ·
O=C(/C=C/c1ccc(Cl)cc1)NCc1cccs1 | – | – | – | – | – | · | ·
N#Cc1ncc(-c2ccc3c(c2)OCCOCCOCCOCCOCCO3)nc1C#N | – | – | – | 71 | – | 61 | –
CCOC(=O)c1ccc(S(=O)(=O)NNC(=O)Cc2csc(C)n2)cc1 | – | – | – | – | – | · | ·
CC(=O)NC(=S)Nc1ccc(NC(=O)c2cccs2)cc1 | – | – | – | – | – | · | ·
CCCCCCCCCC[N+](C)(C)CC/C=C1/c2ccccc2Sc2ccc(Cl)cc21 | – | 87 | – | 83 | – | 76 | –
COP(=O)(OC)c1ccc(NCc2cc(O)ccc2O)cc1 | – | – | · | · | · | · | ·
Cc1cccc(C)c1NC(=O)Nc1nnc([C@@H]2C[C@H](O)[C@@H](CO)O2)s1 | · | – | · | · | · | · | ·
COc1cccc(OCC(O)CN2CCC(CN3C(=O)c4cccc5cccc(c45)C3=O)CC2)c1 (centres undefined) | – | – | – | – | – | · | ·
c1ccc(C2C3=C(CCCC3)Nc3ncnn32)cc1 (centres undefined) | – | – | – | – | – | · | ·
Cc1cc(/C=N/n2c(COc3ccccc3C)nc3ccccc3c2=O)c(O)c([N+](=O)[O-])c1 | – | – | – | 56.1 | – | 63.5 | 46.1
Cc1cccc(CS(=O)(=O)c2ncc(Cl)c(C(=O)Nc3c(C)cccc3C)n2)c1 | – | – | – | 94.0 | – | 85.7 | 50.9
Cc1cc(SCC(=O)c2ccc(O)c(O)c2)n2nc(C)c(-c3ccccc3)c2n1 | – | – | – | 52 | – | 57 | 54
Nc1ccccc1C(=O)N1O[C@@H]2C=C[C@H]1CC2 | – | – | – | – | · | · | ·
COc1ccc(N2CCc3c(C)nc4c(OC)cc(OC)cc4c32)c(OC)c1 | – | – | – | – | – | · | ·
CCCCN(C)CC(O)Cn1cc(/C=C/C(=O)c2ccc(C)cc2)c2ccccc21 (centres undefined) | – | – | – | 74 | – | – | ·
COc1cc(SC)ccc1C(=O)Nc1ccc2c(c1)OCO2 | – | – | · | · | · | · | ·
Clc1ccc2c(N/N=C/c3ccccc3Br)ccnc2c1 | – | – | – | 101 | – | 82 | 52
CC(Sc1ccc(S(=O)(=O)N2CCOCC2)cn1)c1ccccc1Cl (centres undefined) | – | – | – | – | – | · | ·
CC(=O)Nc1ccc(NC(=O)CSc2nnc(-c3cccnc3)o2)cc1 | – | – | – | – | – | · | ·
CCOC(=O)c1ccc[n+]([O-])c1 | – | – | · | · | · | · | ·
O=C(N=Nc1c(O)[nH]c2ccccc12)Nc1ccccc1 | – | – | · | · | · | · | ·
Cc1ccc(S(=O)(=O)CCC(=O)OCC(=O)NC(C)c2ccccc2)cc1 (centres undefined) | – | – | – | – | – | · | ·
SMILES | Gli-Sufu block | Shn3 inh set2 | 697 NFkB inh | Mdm2-MdmX inh | Jurkat NFkB inh | Mdm2-MdmX conf | FLuc counter
CCCN(CCC)CCCNC(=O)c1cc2c(=O)n(CC)c3ccccc3c2s1 | – | – | – | 71 | – | 58 | 59
CC1=C(C(=O)Nc2ccccc2F)C(c2ccsc2)C2=C(CC(C)(C)CC2=O)N1 (centres undefined) | – | – | – | – | – | · | ·
C=CCc1cc(/C=C2/NC(=S)NC2=O)cc(OC)c1O | – | – | – | 55 | – | – | ·
CCOC(=O)c1ccc(NC(=O)c2nc[nH]c2C(=O)N[C@@H](Cc2ccccc2)C(=O)OC(C)(C)C)cc1 | – | – | – | 62.1 | – | – | ·
O=C1Cc2ccccc2Sc2ccccc21 | – | – | – | – | – | · | ·
O=C(Nc1ccccc1)c1cccc(S(=O)(=O)NCc2ccco2)c1 | – | – | – | – | – | · | ·
CN(Cc1cccc2cnccc12)C(=O)c1cc(COc2ccc(F)cc2F)on1 | – | – | – | – | – | · | ·
COC(=O)N(C)c1nc2ccccc2s1 | – | – | – | – | – | · | ·
CC(C)NC(=O)c1ccc2c(=O)n(C3CCCC3)c(=S)[nH]c2c1 | – | – | – | – | – | · | ·
CCN1CCN(Cc2ccc(NC(=O)c3cc(NC(=O)c4cc(C)on4)cc(OC)c3)cc2C(F)(F)F)CC1 | – | – | – | 91.2 | – | – | 45.8
COc1ccccc1NS(=O)(=O)c1cccc(-n2c(O)c(C=Nc3ccccc3C(=O)O)c3ccccc3c2=O)c1 | – | – | – | 53.8 | – | 58.5 | 70.3
O=S(=O)(CCSc1nc2ccccc2s1)c1nc2ccccc2s1 | – | – | – | 99 | – | 83 | 55
O=C(NCc1ccc(Cl)cc1)[C@@H]1CCCN1S(=O)(=O)c1ccc(Cl)cc1 | – | – | – | – | – | · | ·
N=c1n(Cc2ccccc2)c2ccccc2n1Cc1ccccc1 | – | – | – | – | – | · | ·
CC(C)=CCC12Oc3cc(O)ccc3C1(O)Oc1cc(O)c([C@H]3C=C(C)CC(c4ccc(O)cc4O)[C@H]3C(=O)c3ccc(O)cc3O)c(O)c1C2=O (some centres undefined) | – | · | – | 68 | – | – | ·
O=C1/C(=C/c2ccccc2F)SC(=S)N1CCC(=O)N1CCCCC1CCO (centres undefined) | – | – | – | 61.2 | – | – | ·
CCCNC(=O)c1ccc2c(=O)c(O)c(-c3ccc(OC)cc3)[nH]c2c1 | – | – | – | 50 | – | – | ·
Fc1ccc2cc(-c3ccccc3F)ncc2c1 | – | – | – | – | – | · | ·
COc1ccc(C(=O)NC(=S)Nc2ccc3[nH]c(=O)[nH]c3c2)cc1 | – | – | – | – | – | · | ·
COc1cc(/C=C/C(=O)c2ccc(NS(=O)(=O)c3ccc(C)cc3)cc2)ccc1OC(F)F | – | – | – | 92 | – | 42 | 62
CC1CCN(c2ccc(-c3cccs3)nn2)CC1 | – | – | – | 55.0 | – | 63.6 | 40.4
O=C(Nc1cccc(O)c1)c1cc2nc(-c3ccccc3)cc(-c3ccccc3)n2n1 | – | – | – | – | – | · | ·
CC(CC12CC3CC(CC(C3)C1)C2)NCc1ccccc1O (centres undefined) | – | – | – | – | – | · | ·
O=C(c1cccc(Cl)c1)C1CCCN(C(=O)c2ccc3c(c2)OCO3)C1 (centres undefined) | – | – | – | – | – | · | ·
CCCNC(=O)c1ccc2c(=O)c(O)c(-c3ccsc3)[nH]c2c1 | – | – | – | 57 | – | – | ·
COc1ccc(NC(C)C(=O)Nc2cccc(S(=O)(=O)N3CCOCC3)c2)cc1OC (centres undefined) | – | – | – | – | – | · | ·
COc1ccc(NC(=O)C(=O)NCC2CCCN2S(=O)(=O)c2cc(C)ccc2C)cc1 (centres undefined) | – | – | – | 60 | – | 74 | 48
CCN1C(=O)C(=O)N(CC(=O)Nc2cccc(C(F)(F)F)c2)C1=O | – | – | – | – | – | · | ·
O=C(Nc1ccccc1)C1=C[C@@H](C2CCCCC2)C[C@@H](OCc2ccc(CO)cc2)O1 | – | – | – | 96 | – | 76 | –
